Reference: PubChem BioAssay (NCATS)
Records with an inconclusive call do not appear. The source made the active and inactive calls. Calls follow the shape of the dose curve; as a rule, active = well fitted inhibition curve with a large enough effect; inconclusive = small, poorly fitted or top-dose-only effect; inactive = flat fitted curve, though single readings scatter.

test system: FAB9; assay: qHTS profiling for inhibitors of Plasmodium falciparum proliferation (AID 504749); also: nearly all actives have a fitted effect of over 60% in size;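 as to activity, negative = inhibition: 0% = DMSO vehicle and full inhibition = artemisinin control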; details: P. falciparum in erythrocytes, SYBR Green DNA, 72 h; series mostly up to 28.7 µM; activity, negative = inhibition: at the top concentration
How it was run: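 SYBR Green fluorescence (ex 485 nm, em 535 nm) reports parasite DNA after 72 h compound exposure of infected red cells at 0.3% parasitemia, 2.5% hematocrit; signal normalized to 0.29 uM artemisinin and vehicle wells.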
Potency is read from the fitted curve at half-maximal effect.

activity, negative = inhibition, inactive:
CCCCCCCCCCCCCCCC(=O)OC[C@H](O)[C@H]1OC[C@@H](O)[C@@H]1O -2.8%, C[C@H]1OC(OC2C(O)[C@@H](O)C(OC3C(O)[C@@H](O)C(O)O[C@@H]3CO)O[C@@H]2CO)[C@H](O)C(O)C1N[C@H]1C=C(CO)[C@@H](O)[C@H](O)C1O (stereo not given in full) 6.4%, CCN(CC)CC(=O)Nc1c(C)cc(C)cc1C 3.99%, CC(=O)N[C@H]1[C@H](O[C@@H]2c3ccc(c(Cl)c3)Oc3cc4cc(c3O[C@@H]3O[C@H](CO)[C@@H](O)[C@H](O)C3C)Oc3ccc(cc3Cl)C[C@H]3NC(=O)[C@@H](N)c5ccc(O)c(c5)Oc5cc(O)cc(c5)[C@H](NC3=O)C(=O)N[C@H]4C(=O)N[C@H]3C(=O)N[C@@H]2C(=O)N[C@@H](C(=O)O)c2cc(O)cc(O[C@H]4O[C@H](CO)[C@@H](O)C(O)[C@@H]4O)c2-c2cc3ccc2O)O[C@H](CO)[C@@H](O)[C@@H]1O (stereo not given in full) 3.34% [at 12.8 µM], NC(=O)c1ncn(C2OC(CO)C(O)C2O)c1N (stereo not given) 4.76%, CC1(Cn2ccnn2)[C@H](C(=O)O)N2C(=O)C[C@H]2S1(=O)=O (stereo not given in full) 7.51%, CN(C)CC/C=C1\c2ccccc2COc2ccc(CC(=O)O)cc21 8.5%, CCCC(=O)O[C@]1(C(=O)COC(C)=O)CC[C@H]2C3C[C@H](F)C4=CC(=O)C=CC4(C)[C@@]3(F)[C@@H](O)CC21C (stereo not given in full) 0.821%, OCCN1CC(O)C(O)C(O)C1CO (stereo not given) 0.174%, CC(CCC(=O)O)C1CCC2C3C(=O)C[C@@H]4CC(=O)CC[C@@]4(C)C3CC(=O)[C@]12C (stereo not given in full) 1.34%, O=C(OC[C@@H]1O[C@@](O)(COC(=O)c2cccnc2)[C@H](OC(=O)c2cccnc2)[C@H]1OC(=O)c1cccnc1)c1cccnc1 -1.32%, O=[N+]([O-])O[C@H]1CO[C@H]2[C@@H]1OC[C@H]2O 0.343%, COc1cccc(OC)c1C(=O)NC1C(=O)N2C1SC(C)(C)C2C(=O)O (stereo not given) 8.43%, NC[C@@H]1O[C@H](OC2[C@@H](CO)O[C@@H](OC3[C@H](O)[C@H](N)C[C@H](N)[C@H]3OC3O[C@H](CO)[C@@H](O)[C@H](O)[C@@H]3N)[C@H]2O)C(N)[C@H](O)[C@@H]1O (stereo not given in full) 6.32%, Cc1ccc(S(=O)(=O)NC(=O)NC(C)Cc2ccccc2)cc1 (stereo not given) 10.9%, OCCOC[C@H]1O[C@H](OCCO)[C@H](OCCO)[C@@H](OCCO)[C@@H]1OCCO (tested in a mixture with another compound) 1.4%, C[S+](C)CC[C@H](N)C(=O)O 4.19%, CC[C@@H]1/C=C(\C)C[C@H](C)C[C@H](OC)[C@H]2O[C@@](O)(C(=O)C(=O)N3CCCC[C@H]3C(=O)O[C@H](/C(C)=C/[C@@H]3CC[C@H](Cl)[C@H](OC)C3)[C@H](C)[C@@H](O)CC1=O)[C@H](C)C[C@@H]2OC 0.91%, NC(=O)C1CC2(NC(=O)NC2=O)c2cc(F)ccc2O1 (stereo not given) 1.63%, CN1[C@@H]2CC[C@@H]1CC(OC(=O)[C@H](CO)c1ccccc1)C2 (stereo not given in full) 9.83%, CCCCCCCCCCCC(=O)OCC(O)C1OCC(O)C1O (stereo not given) -0.965%, C/C1=C2/[N-]C(C(CC(N)=O)[C@@]2(C)CCC(=O)NCC(C)OP(=O)([O-])O[C@H]2[C@@H](O)[C@@H](n3cnc4cc(C)c(C)cc43)O[C@@H]2CO)[C@]2(C)N=C(/C(C)=C3N=C(/C=C4N=C1C(CCC(N)=O)C\4(C)C)[C@@H](CCC(N)=O)[C@]\3(C)CC(N)=O)[C@@H](CCC(N)=O)[C@]2(C)CC(N)=O.CC(=O)O.[Co] (stereo not given in full) 1.87%, CC1(C)OC[C@@H]2O[C@@]3(C(=O)O)OC(C)(C)O[C@@H]3[C@@H]2O1 0.247%, Cc1ccccc1N1C(=O)c2cc(N)ccc2N/C1=C\F 4.5%, O=C1C(I)=CC(=C(c2cc(I)c(O)c(I)c2)c2ccccc2C(=O)O)C=C1I 2.46%, NC(=O)NC(CCC(=O)O)C(=O)O (stereo not given) 0.528%, CC(=O)OCC(=O)[C@@]1(O)CCC2C3C[C@H](C)C4=CC(=O)C=CC4(C)C3C(O)CC21C (stereo not given in full) 4.08%, CC1(C)C2CC[C@]1(C)[C@@H](O)C2 0.117%, OCC1O[C@H](Oc2ccc(O)cc2)C(O)C(O)C1O (stereo not given in full) 9.99%, Nc1nc(F)nc2c1ncn2[C@@H]1O[C@H](CO)[C@@H](O)[C@H]1O 0.161%, CC1OC(OC2CCC3(C)C(CCC4C3CC(O)C3(C)C(C5=CC(=O)OC5)CCC43O)C2)CC(O)C1OC1CC(O)C(OC2CC(O)C(OC3OC(CO)C(O)C(O)C3O)C(C)O2)C(C)O1 (stereo not given) 6.8%, CC1OC(OCC2OC(Oc3c(-c4ccc(OCCO)c(OCCO)c4)oc4cc(OCCO)cc(O)c4c3=O)C(O)C(O)C2O)[C@@H](O)C(O)C1O (stereo not given in full) 2.53%

Potency, active:
CCCCC(=O)OCC(=O)[C@]1(O)Cc2c(O)c3c(c(O)c2[C@H](OC2CC(NC(=O)C(F)(F)F)C(O)C(C)O2)C1)C(=O)c1c(OC)cccc1C3=O (stereo not given in full) 11200 nM, C[C@H]1[C@@H](OC(=O)CCC(=O)O)OC2OC3(C)CC[C@H]4[C@H](C)CC[C@@H]1[C@@]24OO3 (stereo not given in full) 4.5 nM, COc1cc2c(cc1O)CCN[C@@]21CS[C@H]2c3c(OC(C)=O)c(C)c4c(c3C(COC1=O)N1C2C2c3c(cc(C)c(OC)c3O)CC([C@@H]1O)N2C)OCO4 (stereo not given in full) 1 nM, C[n+]1c2cc(N)ccc2cc2ccc(N)cc21 199 nM, CC[C@@]1(O)C[C@H](O[C@H]2C[C@@H](N(C)C)[C@@H](O[C@H]3C[C@@H](O)[C@@H](O[C@H]4CCC(=O)[C@@H](C)O4)[C@@H](C)O3)[C@@H](C)O2)c2c(cc3c(c2O)C(=O)c2c(O)cccc2C3=O)[C@H]1C(=O)OC 891 nM, CCC(C(=O)O)C1OC(C(C)C(O)C(C)C(=O)C(CC)C2OC3(C=CC(O)C4(CCC(C)(C5CCC(O)(CC)C(C)O5)O4)O3)C(C)CC2C)C(C)CC1C (stereo not given) 282 nM, COC1CC2CCC(C)[C@](O)(O2)C(=O)C(=O)N2CCCCC2C(=O)OC(C(C)CC2CCC(O)C(OC)C2)CC(=O)C(C)/C=C(/C)C(O)C(OC)C(=O)C(C)CC(C)C=CC=C/C=C\1C (stereo not given in full) 8910 nM, CN[C@H](C)CCC=C(C)C 1410 nM
